Compounds without any hit were thinned out: in the full panel of roughly 79,000, 15% have a hit. Unmarked numbers belong to inactive results. The source made the active and inactive calls. No stated cut-off is given here; in the data, active means growth inhibition above about 70%; inactive means the rest.
Assays:
[1] = NCI Yeast Anticancer Drug Screen. Data for the rad52 strain (AID 147);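 further: 0% = growth of vehicle-treated control cultures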; settings: S. cerevisiae rad52 mutant growth inhibition, stronger effect = higher value
Summary of the method: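 Inhibition of yeast growth, referenced to vehicle controls, was the measured output for a strain with defective DNA damage repair.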

[2] = NCI Yeast Anticancer Drug Screen. Data for the wt1 strain (AID 149);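 further: 0% = growth of vehicle-treated wt1 cultures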; settings: S. cerevisiae wt1 strain (SPY 50644) growth inhibition, stronger effect = higher value
Summary of the method: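 Compounds are added to wt1 yeast cultures. Growth is then measured. Inhibition is expressed relative to vehicle-treated controls.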

[3] = NCI Yeast Anticancer Drug Screen. Data for the rad50EPP+ strain (AID 151);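 further: 0% = growth of vehicle-treated control cultures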; settings: S. cerevisiae rad50 mutant strain, stronger effect = higher value
Summary of the method: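 Genetically defined yeast (rad50EPP+, DNA damage repair alteration) is grown with compound, and inhibition of growth is expressed relative to vehicle-treated controls.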

[4] = NCI Yeast Anticancer Drug Screen. Data for the mgt1 strain (AID 153); settings: S. cerevisiae mgt1 mutant growth inhibition, stronger effect = higher value
Summary of the method: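 In the mgt1 strain, test compounds were added and growth inhibition was determined relative to vehicle-treated controls.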

[5] = NCI Yeast Anticancer Drug Screen. Data for the rad50 strain (AID 155);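 further: 0% = growth of vehicle-only cultures of the same strain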; settings: S. cerevisiae rad50 strain growth inhibition, stronger effect = higher value
Summary of the method: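 Inhibition values express reduced yeast growth in compound-treated cultures relative to vehicle-treated controls.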

[6] = NCI Yeast Anticancer Drug Screen. Data for the mec2-1 strain (AID 157); settings: S. cerevisiae mec2-1 strain, stronger effect = higher value
Summary of the method: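 Each compound was tested on mec2-1 yeast, a strain altered in DNA damage repair or cell cycle control. Growth inhibition is reported relative to vehicle.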

[7] = NCI Yeast Anticancer Drug Screen. Data for the rad14 strain (AID 159);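 further: 0% = growth of vehicle-treated control cultures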; settings: S. cerevisiae rad14 strain growth inhibition, stronger effect = higher value
Summary of the method: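 A mutant yeast strain defective in DNA damage repair is treated with compound; inhibition of its growth is scored against untreated, vehicle-exposed cultures.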

[8] = NCI Yeast Anticancer Drug Screen. Data for the sgs1 mgt1 strain (AID 161);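 further: 0% = growth of cultures given vehicle only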; settings: S. cerevisiae sgs1 mgt1 strain, stronger effect = higher value
Summary of the method: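 Read-out: growth inhibition vs vehicle controls. Cells: mutant yeast strain deficient in DNA damage repair.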

[9] = NCI Yeast Anticancer Drug Screen. Data for the CLN2oe strain (AID 163);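 further: 0% = growth of vehicle-only control cultures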; settings: S. cerevisiae CLN2oe strain, stronger effect = higher value
Summary of the method: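 First, the altered yeast strain was treated with each compound; second, its growth was measured; finally, inhibition was derived by comparison with vehicle controls.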

[10] = NCI Yeast Anticancer Drug Screen. Data for the cln2 rad14 strain (AID 165);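 further: 0% = growth equal to vehicle treated cultures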; settings: S. cerevisiae cln2 rad14 strain, stronger effect = higher value
Summary of the method: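 Test compounds were added to cln2 rad14 yeast cultures; inhibition of growth was then determined by comparison with vehicle treatment.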

[11] = NCI Yeast Anticancer Drug Screen. Data for the bub3 strain (AID 167); settings: S. cerevisiae bub3 mutant strain, stronger effect = higher value
Summary of the method: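 Steps: expose the mutant yeast strain to compound; grow alongside vehicle-treated cultures; measure growth; express inhibition against the vehicle cultures.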

[12] = NCI Yeast Anticancer Drug Screen. Data for the wt2 strain (AID 169);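 further: 0% = growth of vehicle-treated yeast cultures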; settings: S. cerevisiae wt2 strain growth inhibition, stronger effect = higher value
Summary of the method: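 The panel's yeast strains carry defined changes in DNA repair or cell cycle genes. Each strain is grown with compound, and growth loss is scored relative to vehicle.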

[13] = NCI Yeast Anticancer Drug Screen. Data for the mlh1 strain (AID 171);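 further: 0% = growth of vehicle-treated control cultures of the same strain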; settings: S. cerevisiae mlh1 strain growth inhibition, stronger effect = higher value
Summary of the method: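 Inhibition values reflect reduced yeast growth in the presence of compound, referenced to vehicle controls, using a strain chosen for its alteration in DNA repair or cell cycle control.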

[14] = NCI Yeast Anticancer Drug Screen. Data for the sgs1 strain (AID 173);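 further: 0% = growth of vehicle-only control cultures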; settings: S. cerevisiae sgs1 mutant, stronger effect = higher value
Summary of the method: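 Vehicle-treated cultures served as reference for growth inhibition of a yeast strain altered in DNA damage repair or cell cycle control after compound exposure.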

[15] = NCI Yeast Anticancer Drug Screen. Data for the mlh1 rad18 strain (AID 175); settings: S. cerevisiae mlh1 rad18 strain growth inhibition, stronger effect = higher value
Summary of the method: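 Inhibition values reflect reduced growth of mutant yeast versus vehicle-treated controls following compound exposure; the mutations affect DNA damage repair.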

[16] = NCI Yeast Anticancer Drug Screen. Data for the rad18 strain (AID 177); settings: S. cerevisiae rad18 mutant growth inhibition, stronger effect = higher value
Summary of the method: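 Steps: expose repair-mutant yeast to compound; measure growth; express as inhibition relative to vehicle control.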

[17] = at 5.0 µM (retest, dose inferred, filed as 0.5)
[18] = at 50.0 µM (retest, dose inferred, filed as 5.0)

COc1cccc2nc3ccccc3nc12
growth inhibition ([1]; at 1.2 µM): 1%
growth inhibition ([1]; at 3.7 µM): 7%
growth inhibition ([1]; at 11.0 µM): 34%
growth inhibition ([1]; at 33.0 µM): 90% (active)
growth inhibition ([1]; at 100.0 µM): 97% (active)
growth inhibition ([2]; at 1.2 µM): -2%
growth inhibition ([2]; at 3.7 µM): -2%
growth inhibition ([2]; at 11.0 µM): 3%
growth inhibition ([2]; at 33.0 µM): 45%
growth inhibition ([2]; at 100.0 µM): 91% (active)
growth inhibition ([3]; at 1.2 µM): 1%
growth inhibition ([3]; at 3.7 µM): 8%
growth inhibition ([3]; at 11.0 µM): 34%
growth inhibition ([3]; at 33.0 µM): 79% (active)
growth inhibition ([3]; at 100.0 µM): 94% (active)
growth inhibition ([4]; at 1.2 µM): 1%
growth inhibition ([4]; at 3.7 µM): 1%
growth inhibition ([4]; at 11.0 µM): 6%
growth inhibition ([4]; at 33.0 µM): 75% (active)
growth inhibition ([4]; at 100.0 µM): 95% (active)
growth inhibition ([5]; at 1.2 µM): 2%
growth inhibition ([5]; at 3.7 µM): 15%
growth inhibition [5, 17]: -22%
growth inhibition ([5]; at 11.0 µM): 45%
growth inhibition ([5]; at 33.0 µM): 91% (active)
growth inhibition [5, 18]: 65%
growth inhibition ([5]; at 50.0 µM): 83.6% (active)
growth inhibition ([5]; at 100.0 µM): 97% (active)
growth inhibition ([6]; at 1.2 µM): -2%
growth inhibition ([6]; at 3.7 µM): 2%
growth inhibition [6, 17]: -5%
growth inhibition ([6]; at 11.0 µM): 4%
growth inhibition ([6]; at 33.0 µM): 35%
growth inhibition [6, 18]: 17%
growth inhibition ([6]; at 50.0 µM): 31.3%
growth inhibition ([6]; at 100.0 µM): 89% (active)
growth inhibition ([7]; at 1.2 µM): -2%
growth inhibition ([7]; at 3.7 µM): 0%
growth inhibition ([7]; at 11.0 µM): 2%
growth inhibition ([7]; at 33.0 µM): 30%
growth inhibition ([7]; at 100.0 µM): 82% (active)
growth inhibition [8, 17]: -19%
growth inhibition [8, 18]: 5%
growth inhibition ([8]; at 50.0 µM): 4.55%
growth inhibition ([9]; at 1.2 µM): 0%
growth inhibition ([9]; at 3.7 µM): 1%
growth inhibition ([9]; at 11.0 µM): 1%
growth inhibition ([9]; at 33.0 µM): 48%
growth inhibition ([9]; at 100.0 µM): 91% (active)
growth inhibition [10, 17]: -14%
growth inhibition [10, 18]: 18%
growth inhibition ([10]; at 50.0 µM): 9.4%
growth inhibition ([11]; at 1.2 µM): 1%
growth inhibition ([11]; at 3.7 µM): -11%
growth inhibition [11, 17]: -25%
growth inhibition ([11]; at 11.0 µM): 2%
growth inhibition ([11]; at 33.0 µM): 56%
growth inhibition [11, 18]: 19%
growth inhibition ([11]; at 50.0 µM): 24.9%
growth inhibition ([11]; at 100.0 µM): 94% (active)
growth inhibition ([12]; at 1.2 µM): -2%
growth inhibition ([12]; at 3.7 µM): -1%
growth inhibition ([12]; at 11.0 µM): 8%
growth inhibition ([12]; at 33.0 µM): 50%
growth inhibition ([12]; at 100.0 µM): 96% (active)
growth inhibition ([13]; at 1.2 µM): 0%
growth inhibition ([13]; at 3.7 µM): 3%
growth inhibition ([13]; at 11.0 µM): -2%
growth inhibition ([13]; at 33.0 µM): 51%
growth inhibition ([13]; at 100.0 µM): 97% (active)
growth inhibition ([14]; at 1.2 µM): -6%
growth inhibition ([14]; at 3.7 µM): -8%
growth inhibition ([14]; at 11.0 µM): 0%
growth inhibition ([14]; at 33.0 µM): 38%
growth inhibition ([14]; at 100.0 µM): 88% (active)
growth inhibition [15, 17]: -3%
growth inhibition [15, 18]: 36%
growth inhibition ([15]; at 50.0 µM): 43.1%
growth inhibition ([16]; at 1.2 µM): -3%
growth inhibition ([16]; at 3.7 µM): -2%
growth inhibition ([16]; at 11.0 µM): 16%
growth inhibition ([16]; at 33.0 µM): 84% (active)
growth inhibition ([16]; at 100.0 µM): 95% (active)

O=C(/C=C/c1cccc(Br)c1)c1cccs1
growth inhibition ([1]; at 1.2 µM): -32%
growth inhibition ([1]; at 3.7 µM): -12%
growth inhibition ([1]; at 11.0 µM): 74% (active)
growth inhibition ([1]; at 33.0 µM): 97% (active)
growth inhibition ([1]; at 100.0 µM): 94% (active)
growth inhibition ([2]; at 1.2 µM): -15%
growth inhibition ([2]; at 3.7 µM): -5%
growth inhibition ([2]; at 11.0 µM): 61%
growth inhibition ([2]; at 33.0 µM): 98% (active)
growth inhibition ([2]; at 100.0 µM): 95% (active)
growth inhibition ([3]; at 1.2 µM): -9%
growth inhibition ([3]; at 3.7 µM): -5%
growth inhibition ([3]; at 11.0 µM): 29%
growth inhibition ([3]; at 33.0 µM): 82% (active)
growth inhibition ([3]; at 100.0 µM): 85% (active)
growth inhibition ([4]; at 1.2 µM): -1%
growth inhibition ([4]; at 3.7 µM): 13%
growth inhibition ([4]; at 11.0 µM): 85% (active)
growth inhibition ([4]; at 33.0 µM): 97% (active)
growth inhibition ([4]; at 100.0 µM): 92% (active)
growth inhibition ([5]; at 1.2 µM): 6%
growth inhibition ([5]; at 3.7 µM): 10%
growth inhibition [5, 17]: 8%
growth inhibition ([5]; at 11.0 µM): 83% (active)
growth inhibition ([5]; at 33.0 µM): 97% (active)
growth inhibition [5, 18]: 96% (active)
growth inhibition ([5]; at 50.0 µM): 88.2% (active)
growth inhibition ([5]; at 100.0 µM): 91% (active)
growth inhibition ([6]; at 1.2 µM): -16%
growth inhibition ([6]; at 3.7 µM): 4%
growth inhibition [6, 17]: -9%
growth inhibition ([6]; at 11.0 µM): 75% (active)
growth inhibition ([6]; at 33.0 µM): 99% (active)
growth inhibition [6, 18]: 98% (active)
growth inhibition ([6]; at 50.0 µM): 91.5% (active)
growth inhibition ([6]; at 100.0 µM): 96% (active)
growth inhibition ([7]; at 1.2 µM): -2%
growth inhibition ([7]; at 3.7 µM): 5%
growth inhibition ([7]; at 11.0 µM): 81% (active)
growth inhibition ([7]; at 33.0 µM): 96% (active)
growth inhibition ([7]; at 100.0 µM): 92% (active)
growth inhibition [8, 17]: 16%
growth inhibition [8, 18]: 96% (active)
growth inhibition ([8]; at 50.0 µM): 91.8% (active)
growth inhibition ([9]; at 1.2 µM): 9%
growth inhibition ([9]; at 3.7 µM): 10%
growth inhibition ([9]; at 11.0 µM): 84% (active)
growth inhibition ([9]; at 33.0 µM): 98% (active)
growth inhibition ([9]; at 100.0 µM): 96% (active)
growth inhibition [10, 17]: 11%
growth inhibition [10, 18]: 97% (active)
growth inhibition ([10]; at 50.0 µM): 46.5%
growth inhibition ([11]; at 1.2 µM): 30%
growth inhibition ([11]; at 3.7 µM): 45%
growth inhibition [11, 17]: 36%
growth inhibition ([11]; at 11.0 µM): 94% (active)
growth inhibition ([11]; at 33.0 µM): 98% (active)
growth inhibition [11, 18]: 98% (active)
growth inhibition ([11]; at 50.0 µM): 90.8% (active)
growth inhibition ([11]; at 100.0 µM): 96% (active)
growth inhibition ([12]; at 1.2 µM): -24%
growth inhibition ([12]; at 3.7 µM): -16%
growth inhibition ([12]; at 11.0 µM): 67%
growth inhibition ([12]; at 33.0 µM): 98% (active)
growth inhibition ([12]; at 100.0 µM): 95% (active)
growth inhibition ([13]; at 1.2 µM): 9%
growth inhibition ([13]; at 3.7 µM): 25%
growth inhibition ([13]; at 11.0 µM): 89% (active)
growth inhibition ([13]; at 33.0 µM): 97% (active)
growth inhibition ([13]; at 100.0 µM): 95% (active)
growth inhibition ([14]; at 1.2 µM): -17%
growth inhibition ([14]; at 3.7 µM): 0%
growth inhibition ([14]; at 11.0 µM): 78% (active)
growth inhibition ([14]; at 33.0 µM): 98% (active)
growth inhibition ([14]; at 100.0 µM): 94% (active)
growth inhibition [15, 17]: 21%
growth inhibition [15, 18]: 95% (active)
growth inhibition ([15]; at 50.0 µM): 87.9% (active)
growth inhibition ([16]; at 1.2 µM): 4%
growth inhibition ([16]; at 3.7 µM): 26%
growth inhibition ([16]; at 11.0 µM): 91% (active)
growth inhibition ([16]; at 33.0 µM): 97% (active)
growth inhibition ([16]; at 100.0 µM): 93% (active)

— PubChem BioAssay (NCI)
